Out of some 360,000 compounds screened, about 1,300 (0.36%) were called active. For the sample, actives were picked, then their nearest neighbours and some compounds at random. Values without a mark were called inactive.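 The calls were made as follows: active = inhibition above the mean of all tested compounds plus 3 SD (cut at about 70% in these data); inactive = the rest.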
Molecular target: Photoreceptor-specific nuclear receptor (Homo sapiens) (UniProt Q9Y5X4)
Experiment: NR2E3 agonists in two-hybrid cells, primary screen, cell-based, luminescence, CHO-S, Gal4-NCOR/VP16-NR2E3 (AID 602229);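 also: 0% = DMSO with NR2E3 transfected cells and 100% = cells lacking NR2E3 construct; higher means lower luciferase signal from less NR2E3 corepressor binding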
Settings: luciferase, at 3.98 µM, hits give high values

Sequence of Photoreceptor-specific nuclear receptor (Homo sapiens) (Q9Y5X4 whole entry, looked up, the tested form may be a part): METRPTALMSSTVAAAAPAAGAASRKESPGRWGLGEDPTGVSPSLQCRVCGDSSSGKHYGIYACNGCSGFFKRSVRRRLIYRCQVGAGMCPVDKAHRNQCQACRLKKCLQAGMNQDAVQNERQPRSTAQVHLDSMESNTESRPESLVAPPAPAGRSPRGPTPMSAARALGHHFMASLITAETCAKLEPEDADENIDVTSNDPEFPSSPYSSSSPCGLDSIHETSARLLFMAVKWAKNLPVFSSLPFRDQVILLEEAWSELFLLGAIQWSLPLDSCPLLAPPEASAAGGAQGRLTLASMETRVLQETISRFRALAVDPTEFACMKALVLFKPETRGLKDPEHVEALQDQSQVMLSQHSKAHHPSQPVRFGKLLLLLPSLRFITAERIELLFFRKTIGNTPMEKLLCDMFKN

| SMILES | inhibition of corepressor binding |
| --- | --- |
| CCc1cccc(NC(=O)C2CCCN(S(=O)(=O)c3ccc4[nH]c(=O)ccc4c3)C2)c1 (centres undefined) | -18.2% |
| Cc1ccc(Cn2cc(CN3CC(N4CCN(C)CC4)CS3(=O)=O)nn2)cc1 (centres undefined) | 9.78% |
| COc1cccc(N(CC(=O)NC2CCCC2)C(=O)CCCC(=O)Nc2ccccn2)c1 | -5.7% |
| COc1ccc(NC(=O)CC2SC(N3CCCCC3)=NC2=O)cc1OC (centres undefined) | 8.6% |
| O=C(Nc1ccc(Br)cc1)c1cc(S(=O)(=O)Nc2ccccn2)ccc1Cl | 0.47% |
| COc1ccccc1OCCNC(=O)CCNC(=O)c1ccccc1Cl | -15.5% |
| C/C(=N\NC(=S)NCc1ccccc1)C1CCCCC1 | 14.7% |
| COc1ccc(S(=O)(=O)Nc2cccnc2)c(Cl)c1Cl | -20.2% |
| COc1ccc2c(c1)c(=Cc1ccc(N(C)C)cc1)c1cc(-c3ccccc3)[n+](C)n12 | 82.2% (active) |
| COc1ccc(CC(=O)NC2CCSc3ccccc32)cc1OC (centres undefined) | -3.29% |
| Cc1ccc(S(=O)(=O)NCc2nc3ccccc3c(=O)n2N)cc1 | 22.2% |
| CN(C)C1CN(Cc2cn(Cc3ccccc3)nn2)S(=O)(=O)C1 (centres undefined) | -4.65% |
| C=CCn1c(C23CC4CC(CC(C4)C2)C3)n[nH]c1=S | -1.8% |
| CC(=O)Nc1ccc(S(=O)(=O)NNC(=O)CCc2ccccc2)cc1 | -9.18% |
| CCCC(=O)Nc1nnc(CC(=O)OCC)s1 | 12.6% |
| CN(CC(=O)NCCN1CCOCC1)S(=O)(=O)c1ccc(F)cc1 | -42.2% |
| O=C1C=C(c2ccnc3cc(Cl)ccc23)C[C@@H](c2ccc3c(c2)OCO3)C1 | 85.8% (active) |
| C=CCNC(=O)c1ccccc1SCc1c(C)noc1C | -20.3% |
| COc1ccc(CC(=O)Nc2nc(-c3ccc(F)c(F)c3)cs2)cc1OC | 103% (active) |
| O=C(Nc1ccccc1C(=O)N1CCCCCC1)c1ccccc1Cl | -5.45% |

| SMILES | inhibition of corepressor binding |
| --- | --- |
| Nc1[nH]c(C(=O)c2ccccc2)c(-c2ccncc2)c1C(=O)NCc1cccc2ccccc12 | 3.22% |
| COc1ccc(CCNC(=O)CC2SC(=Nc3cc(C)cc(C)c3)NC2=O)cc1OC (centres undefined) | -33.4% |
| CCn1c(/C=C/c2ccc([N+](=O)[O-])o2)nc2ccccc2c1=O | 9.98% |
| CCN(CC)S(=O)(=O)c1ccc(N(C)Cc2ccc(C(F)(F)F)cc2)nc1 | 91.6% (active) |
| Cc1ccc(-c2cnc(C(O)c3cc(Cl)cc(Cl)c3)[nH]2)cc1 (centres undefined) | -10.6% |
| Cc1csc(OCC(=O)Nc2ccc(C)c(C)c2)n1 | -16.6% |
| O=C(CCNC(=O)c1ccc(Cl)cc1)NC1CCCc2ccccc21 (centres undefined) | -14.3% |
| CC(=O)c1ccc(NC(=O)C2CCCN2S(=O)(=O)c2cccs2)cc1 (centres undefined) | -7.87% |
| O=C(CCn1c(=O)oc2ccccc21)Nc1ccon1 | -8.66% |
| Cc1nc2c(OCc3ccc(Cl)cc3Cl)cccn2c1N(C)CC1CC1 | -9.82% |
| CCOc1ccc(NC(=O)CN(C)C(=O)COc2cccc(CC)c2)cc1OCC | 2.58% |
| Cc1ccc(S(=O)(=O)N2CCC3(CC2)OCCO3)c(C)c1 | -34.4% |
| CCOCc1c(C(=O)N2CCN(Cc3ccc(Br)s3)CC2)oc2ccccc12 | -14.4% |
| Cc1cc(C)n(CCC(=O)N2CCN(S(=O)(=O)c3ccc(C)c(C)c3)CC2)n1 | 3.36% |
| Cc1noc(C)c1S(=O)(=O)Nc1cc(C(F)(F)F)ccc1N1CCOCC1 | 4.86% |
| COc1cccc(CNS(=O)(=O)c2ccc3c(c2)CC(C)N3C(=O)C2CCC2)c1 (centres undefined) | 87.5% (active) |
| CCc1nnc(NC(=O)CSc2nc3c(c(=O)n2-c2ccccc2OC)SCC3)s1 | -5.3% |
| O=S1(=O)CC(N2CCSCC2)CN1Cc1cn(Cc2cccc(Cl)c2)nn1 (centres undefined) | -19.4% |
| CCCOC(=O)c1[nH]c2c(c1C)C(=O)CC(c1cc(OC)c(OC)c(OC)c1)C2 (centres undefined) | 70.4% (active) |
| c1ccc(C(=NNc2nc3ccccc3s2)c2ccccn2)cc1 | 89.7% (active) |

| SMILES | inhibition of corepressor binding |
| --- | --- |
| CCOc1ccc(S(=O)(=O)n2ccnc2)c2ccccc12 | 17.1% |
| COC(=O)[C@]12CCCCC=C1N(Cc1ccco1)C(=O)[C@H](CC(=O)NCCCCc1ccccc1)C2 | -23.9% |
| CCOC(=O)N1CCN(C(=O)c2ccc(S(=O)(=O)Nc3cccc(C(F)(F)F)c3)cc2)CC1 | 78.3% (active) |
| Cn1nccc1C(=O)NC1CCCc2c1cnn2-c1ccccc1F (centres undefined) | 105% (active) |
| Cc1c(C(=O)N(Cc2ccccc2)Cc2cccnc2)cnn1-c1ccc(F)cc1 | 0.5% |
| CCc1nc(N2CCN(C(C)=O)CC2)c2c3c(sc2n1)CCCC3 | -27.3% |
| O=C(NCc1ccccc1)C(=O)NCC1OCCN1S(=O)(=O)c1ccc(Br)cc1 (centres undefined) | 10.3% |
| C/C(=C/C(=O)N1CCN(C)CC1)C(=O)O | -1.95% |
| Cc1cc(C)c(S(=O)(=O)c2cc(F)ccc2C)c(=O)[nH]1 | -8.41% |
| Cc1ccc(S(=O)(=O)N2[C@@H](c3ccc(Br)cc3)C(C(=O)O)=C[C@H]2CC2CCCC2)cc1 | 77.4% (active) |
| O=C(CN1CCC(NC(=O)C2CC2)CC1)Nc1ccccc1[N+](=O)[O-] | -17.5% |
| COc1ccc(S(=O)(=O)n2nc(C)c(S(=O)(=O)N3CCOCC3)c2C)cc1 | -29.6% |
| Cn1cc(CN2CCCCC2c2ccccn2)c(-c2ccc3c(c2)OCCO3)n1 (centres undefined) | -4.51% |
| COc1cc(NS(=O)(=O)c2ccc3ccccc3c2)c2ncccc2c1 | 48% |
| CCc1ccc(CNC(=O)CCc2nc(-c3cccs3)no2)cc1 | -4.34% |
| CCOC(=O)N1CCN(S(=O)(=O)c2cc(Br)cc3c2N(C(=O)C2CC2)CC3)CC1 | -15.4% |
| OC[C@@H]1CN(Cc2ccc(-c3ccccc3)cc2)C[C@H](n2cnc3c(NC4CCCC4)ncnc32)O1 | 91.4% (active) |
| Cc1ccc(S(=O)(=O)N2CCN(C(=O)COC(=O)CNC(=O)c3ccc(C(C)(C)C)cc3)CC2)c(C)c1 | 1.29% |
| Cc1cc(C)c(C)c(S(=O)(=O)Nc2cccnc2)c1C | -21.1% |
